Consider 28 compounds from ChEMBL document CHEMBL1157539, “Thousands of chemical starting points for antimalarial lead identification” (Nature, 2010).

Common to all, as to assay type: functional
Assay [1] has as its system Plasmodium falciparum. Kind of assay: GSK_TCMDC: Inhibition of Plasmodium falciparum 3D7 in whole red blood cells, using parasite LDH activity as an index of growth. Test compounds present at 2uM.
In assay [2] the test system is Plasmodium falciparum. Description: GSK_TCMDC: Inhibition of Plasmodium falciparum Dd2 in whole red blood cells, using parasite LDH activity as an index of growth. Test compounds present at 2uM.
For a further assay, the system named is HepG2. Kind of assay: GSK_TCMDC: Percent inhibition of human HepG2 cell line. Test compounds present at 10uM.

On to `OC1(c2ccc(Br)cc2)CCN(C2CCN(Cc3ccccc3)CC2)CC1`, for which the Inhibition with Plasmodium falciparum [1] turned out to be 100%; with Plasmodium falciparum [2], 18%; in the assay with HepG2, 8%.
In the case of `CCCc1ccccc1OCC(O)CN(C1CCCC1)C1CCCC1.Cl` (centres undefined), the Inhibition in the assay on Plasmodium falciparum [1] came to 97%; in the assay on Plasmodium falciparum [2] it was 97%; in the assay on HepG2 it was 49%.
Regarding `CC(C)(CNCc1ccc(C(F)(F)F)cc1)c1nc(-c2ccnc(N)n2)c(-c2ccc(Cl)c(O)c2)[nH]1.Cl`, the Inhibition with Plasmodium falciparum [1] was 100%; in the assay with Plasmodium falciparum [2], 37%; in the assay on HepG2, 32%.
The like results for `COc1ccc2nc(C)cc(Nc3ccc(Cl)cc3)c2c1` were, in that order, 89%, 3% and 10%.
`COc1ccc(C=NN=c2cc(C)[nH]c3ccccc23)c(OC)c1`: the Inhibition was found to be 100% in the assay on Plasmodium falciparum [1], 94% in the assay on Plasmodium falciparum [2] and 24% in the assay on HepG2.
As for `O=C(Nc1ccccc1)N(Cc1ccccc1-c1cccc(CNCc2ccc3c(c2)OCO3)c1)C1CCN(Cc2ccccc2)CC1.O=C(O)C(F)(F)F`, the Inhibition came out at 100% with Plasmodium falciparum [1], 64% in the assay on Plasmodium falciparum [2] and 35% in the assay on HepG2.
In the case of `O=C(O)C(F)(F)F.Oc1ccc(CCCNc2nc(NCc3ccccc3-c3ccccc3)nc(NC3CCNCC3)n2)cc1`, the figures for the Inhibition in the assay with Plasmodium falciparum [1], with Plasmodium falciparum [2] and with HepG2 were 97%, 2% and 0%, respectively.
The like results for `COc1cc(Nc2nc(N)c3cc(OC)c(OC)cc3n2)cc(OC)c1.Cl` were, in that order, 100%, 100% and 7%.
As to `CCOC(=O)c1ccc(NC(=O)NNC(=O)c2ccc(CCN3CCC(c4nc(COCC(F)(F)F)c(-c5ccc(F)cc5)o4)CC3)cc2)cc1`, the results for the Inhibition in the assay with Plasmodium falciparum [1], in the assay with Plasmodium falciparum [2] and with HepG2 were 100%, 67% and 10%, respectively.
As to `Br.COc1cc(CCCON2C(=N)N=C(N)NC2(C)C)cc(OC)c1OC`, the Inhibition in the assay on Plasmodium falciparum [1] stood at 98%; in the assay on Plasmodium falciparum [2] it was 94%; in the assay on HepG2, 68%.
The like results for `O=C(Cc1ccc(NC(=O)c2ccc(O)c(-c3ccc(Cl)c(Cl)c3)c2)cc1)NCCN1CCOCC1` were, in that order, 94%, 24% and 10%.
The like results for `Cc1cc(NCCC(=O)Nc2ccccc2)nc(NCCc2ccc(F)cc2)n1.O=C(O)C(F)(F)F` were, in that order, 100%, 43% and 26%.
The like results for `CCCNCc1ccc(-c2ccc(CN(CCOC)C(=O)/C=C/c3ccccc3C)cc2)nc1.O=C(O)C(F)(F)F` were, in that order, 95%, 39% and 13%.
On to `Br.Oc1ccc(CCNCCCCCCNCCc2ccc(Cl)cc2)c(Cl)c1O`, for which the Inhibition amounted to 100% with Plasmodium falciparum [1], 30% in the assay with Plasmodium falciparum [2] and 23% in the assay with HepG2.
The like results for `Br.CCOc1ccc(CCCON2C(=N)N=C(N)NC2(C)C)cc1` were, in that order, 93%, 93% and 65%.
As for `CCc1ccc2c(c1O)CCN(C)C2Cc1ccccc1Cl.Cl` (centres undefined), the Inhibition worked out at 99% in the assay with Plasmodium falciparum [1], 99% with Plasmodium falciparum [2] and 13% with HepG2.
With `Cc1ccc(C2CCN(CCCCNC(=O)c3ccc(NC(=O)c4ccc(Cl)cc4)cc3)CC2)c(OCC(F)(F)F)c1`, the results for the Inhibition in the assay with Plasmodium falciparum [1], in the assay with Plasmodium falciparum [2] and in the assay with HepG2 were 99%, 84% and 32%, respectively.
Regarding `COc1ccccc1CNC(=O)c1cc(C2CC2)nc2c1cnn2C(C)C`, the values for the Inhibition with Plasmodium falciparum [1], with Plasmodium falciparum [2] and in the assay on HepG2 were 94%, 92% and 47%, respectively.
For the compound `COc1ccccc1NC(=O)Nc1cccc(-c2cccc(-c3nc4cc(C(F)(F)F)ccc4[nH]3)c2)c1`, the Inhibition with Plasmodium falciparum [1] is 100%; with Plasmodium falciparum [2], 97%; in the assay on HepG2, 21%.
The like results for `CS(=O)(=O)Nc1ccc(-c2cnc3[nH]cc(-c4ccc(C(=O)O)cc4)c3c2)cc1` were, in that order, 95%, 45% and 0%.
Take `Br.c1cc(C2=NC3CCCCC3N2)ccc1OCCCOc1ccc(C2=NC3CCCCC3N2)cc1` (centres undefined): the Inhibition in the assay with Plasmodium falciparum [1] amounted to 99%; in the assay with Plasmodium falciparum [2], 64%; in the assay with HepG2 it was 0%.
`CCOC(=O)c1c(SCc2cccc(F)c2F)[nH]c2ccccc2c1=O`: the Inhibition with Plasmodium falciparum [1] is 98%; in the assay on Plasmodium falciparum [2] it was 95%; with HepG2 it was 1%.
For the compound `N#Cc1ccc(N2CCN(Cc3cccc(-c4ccc(-c5nc6ccccc6[nH]5)cc4)c3)CC2)nc1.O=C(O)C(F)(F)F`, the Inhibition was determined as 89% in the assay with Plasmodium falciparum [1], 40% in the assay with Plasmodium falciparum [2] and 45% with HepG2.
With `Br.N=C1N=C(N)NC2(CCCCC2)N1OCCCOc1cc(Cl)c(Cl)cc1Cl`, the Inhibition in the assay with Plasmodium falciparum [1] is reported as 94%; in the assay with Plasmodium falciparum [2] it was 98%; in the assay with HepG2 it was 62%.
Turning to `O=C(/C=C/c1cccc(C(F)(F)F)c1)NCCCCCN1CCN(C(=O)Nc2ccc(Cl)c(Cl)c2)CC1.O=C(O)C(F)(F)F`, the Inhibition worked out at 89% with Plasmodium falciparum [1], 0% with Plasmodium falciparum [2] and 29% with HepG2.
The matching figures for `COc1cc2nc(N3CCN(C(=O)c4ccc(N(C(=O)OC(C)(C)C)C(=O)OC(C)(C)C)cc4)CC3)nc(N)c2cc1OC`: 96%, 19% and 12%.
The like results for `Cc1ccc(/C=C2/SC(=Nc3ccccc3)NC2=O)c(C)c1` were, in that order, 93%, 90% and 1%.
The like results for `COc1ccc(Nc2c3ccc(Cl)cc3nc3ccc(OC)cc23)cc1.Cl` were, in that order, 94%, 99% and 14%.
